Experiment [1] concerns the target T1, Serine/threonine-protein kinase D2 (Homo sapiens) (UniProt Q9BZL6).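 Note: mean value of PRKD2 inhibition, from the GSK PKIS screening panel.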
T1 sequence (whole entry): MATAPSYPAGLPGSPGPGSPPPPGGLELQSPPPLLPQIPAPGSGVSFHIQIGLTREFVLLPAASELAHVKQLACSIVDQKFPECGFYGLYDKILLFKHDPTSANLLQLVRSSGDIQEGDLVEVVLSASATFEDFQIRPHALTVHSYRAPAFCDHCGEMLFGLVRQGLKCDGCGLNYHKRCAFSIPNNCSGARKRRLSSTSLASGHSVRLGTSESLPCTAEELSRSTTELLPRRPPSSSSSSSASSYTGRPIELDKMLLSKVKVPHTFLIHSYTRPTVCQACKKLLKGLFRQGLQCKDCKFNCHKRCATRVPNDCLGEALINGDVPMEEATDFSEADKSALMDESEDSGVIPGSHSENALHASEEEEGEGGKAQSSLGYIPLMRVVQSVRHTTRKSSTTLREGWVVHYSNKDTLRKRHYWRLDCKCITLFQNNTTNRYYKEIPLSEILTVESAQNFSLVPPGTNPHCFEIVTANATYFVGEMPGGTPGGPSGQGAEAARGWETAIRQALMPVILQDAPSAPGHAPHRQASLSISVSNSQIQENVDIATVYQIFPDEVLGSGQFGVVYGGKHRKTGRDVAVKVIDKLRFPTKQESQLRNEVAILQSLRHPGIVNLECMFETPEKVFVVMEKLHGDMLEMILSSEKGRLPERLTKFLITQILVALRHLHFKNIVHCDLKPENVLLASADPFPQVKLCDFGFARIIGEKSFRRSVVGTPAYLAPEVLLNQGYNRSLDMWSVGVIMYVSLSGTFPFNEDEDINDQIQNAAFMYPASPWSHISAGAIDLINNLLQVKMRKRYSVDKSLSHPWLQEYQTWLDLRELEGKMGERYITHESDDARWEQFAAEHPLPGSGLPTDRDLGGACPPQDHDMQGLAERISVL
Conditions: at 1 µM.

Experiment [2] concerns the target T2, Serine/threonine-protein kinase D3 (Homo sapiens) (UniProt O94806).
T2 sequence (whole entry): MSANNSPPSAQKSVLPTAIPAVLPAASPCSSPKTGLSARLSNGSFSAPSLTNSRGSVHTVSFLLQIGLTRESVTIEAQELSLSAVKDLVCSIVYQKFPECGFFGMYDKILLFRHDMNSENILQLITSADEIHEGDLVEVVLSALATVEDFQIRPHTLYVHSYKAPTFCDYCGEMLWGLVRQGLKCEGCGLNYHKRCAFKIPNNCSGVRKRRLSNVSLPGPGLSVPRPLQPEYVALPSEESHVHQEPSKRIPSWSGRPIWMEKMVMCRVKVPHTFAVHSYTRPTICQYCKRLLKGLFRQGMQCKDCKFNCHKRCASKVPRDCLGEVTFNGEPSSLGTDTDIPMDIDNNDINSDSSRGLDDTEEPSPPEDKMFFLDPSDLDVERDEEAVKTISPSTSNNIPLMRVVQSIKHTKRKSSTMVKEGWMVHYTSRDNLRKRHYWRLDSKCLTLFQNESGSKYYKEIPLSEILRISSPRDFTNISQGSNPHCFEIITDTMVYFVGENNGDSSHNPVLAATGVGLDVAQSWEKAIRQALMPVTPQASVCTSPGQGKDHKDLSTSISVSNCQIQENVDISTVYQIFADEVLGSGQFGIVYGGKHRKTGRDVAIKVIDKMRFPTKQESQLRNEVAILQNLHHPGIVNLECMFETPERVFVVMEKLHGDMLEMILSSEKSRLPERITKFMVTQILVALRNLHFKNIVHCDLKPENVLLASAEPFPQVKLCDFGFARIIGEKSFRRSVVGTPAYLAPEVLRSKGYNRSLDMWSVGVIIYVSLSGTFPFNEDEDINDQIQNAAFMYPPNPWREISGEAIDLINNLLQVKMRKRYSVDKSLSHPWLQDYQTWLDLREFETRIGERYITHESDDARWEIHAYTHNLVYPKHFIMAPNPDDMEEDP
The following applies: at 0.1 µM.

In experiment [3] the target is T2, Serine/threonine-protein kinase D3 (Homo sapiens). Conditions: at 1 µM.
The target of experiment [4] is T3, cGMP-dependent protein kinase 1 (Homo sapiens) (UniProt Q13976).
T3 sequence (whole entry): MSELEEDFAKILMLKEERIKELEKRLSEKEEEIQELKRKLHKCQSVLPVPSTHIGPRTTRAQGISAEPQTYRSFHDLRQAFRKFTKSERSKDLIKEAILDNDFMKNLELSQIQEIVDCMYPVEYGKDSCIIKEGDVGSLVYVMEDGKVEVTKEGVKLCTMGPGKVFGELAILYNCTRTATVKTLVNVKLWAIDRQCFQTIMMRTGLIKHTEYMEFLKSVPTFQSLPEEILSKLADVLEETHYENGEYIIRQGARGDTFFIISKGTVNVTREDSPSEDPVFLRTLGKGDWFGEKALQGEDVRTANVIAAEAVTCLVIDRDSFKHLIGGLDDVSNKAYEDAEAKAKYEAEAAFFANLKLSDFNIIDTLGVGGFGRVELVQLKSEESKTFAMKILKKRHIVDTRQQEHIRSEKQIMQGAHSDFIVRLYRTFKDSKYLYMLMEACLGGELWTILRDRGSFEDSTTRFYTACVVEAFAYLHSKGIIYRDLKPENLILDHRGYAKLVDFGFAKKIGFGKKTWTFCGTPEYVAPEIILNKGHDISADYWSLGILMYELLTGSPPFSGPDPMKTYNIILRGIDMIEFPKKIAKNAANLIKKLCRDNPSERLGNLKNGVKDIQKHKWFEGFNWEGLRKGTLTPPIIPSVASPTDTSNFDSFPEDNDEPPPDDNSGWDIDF
The following applies: at 0.1 µM.

The target of experiment [5] is T3, cGMP-dependent protein kinase 1 (Homo sapiens). The following applies: at 1 µM.
Experiment [6] addresses T4, cGMP-dependent protein kinase 2 (Homo sapiens) (UniProt Q13237).
T4 sequence (whole entry): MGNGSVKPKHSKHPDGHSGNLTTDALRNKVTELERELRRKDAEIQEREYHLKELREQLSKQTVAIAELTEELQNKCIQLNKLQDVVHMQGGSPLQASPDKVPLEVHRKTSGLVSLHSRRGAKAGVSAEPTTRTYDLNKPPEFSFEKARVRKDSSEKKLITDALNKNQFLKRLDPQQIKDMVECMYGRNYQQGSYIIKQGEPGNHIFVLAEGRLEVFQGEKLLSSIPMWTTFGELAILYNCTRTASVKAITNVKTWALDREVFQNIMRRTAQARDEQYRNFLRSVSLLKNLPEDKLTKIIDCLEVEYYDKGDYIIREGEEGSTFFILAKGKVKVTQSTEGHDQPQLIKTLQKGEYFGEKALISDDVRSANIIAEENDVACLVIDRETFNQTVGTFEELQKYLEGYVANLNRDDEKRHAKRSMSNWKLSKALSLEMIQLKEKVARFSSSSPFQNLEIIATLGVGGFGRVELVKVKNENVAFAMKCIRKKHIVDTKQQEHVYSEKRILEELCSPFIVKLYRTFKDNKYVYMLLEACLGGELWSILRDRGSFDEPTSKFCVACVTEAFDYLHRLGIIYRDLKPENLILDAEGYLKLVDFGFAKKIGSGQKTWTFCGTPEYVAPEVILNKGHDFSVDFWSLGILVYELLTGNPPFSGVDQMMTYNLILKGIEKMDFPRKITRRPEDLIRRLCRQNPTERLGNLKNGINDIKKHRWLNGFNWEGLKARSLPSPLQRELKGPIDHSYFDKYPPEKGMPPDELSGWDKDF
Conditions: at 0.1 µM.

Experiment [7] addresses T4, cGMP-dependent protein kinase 2 (Homo sapiens). Conditions: at 1 µM.
Experiment [8] concerns the target T5, cAMP-dependent protein kinase catalytic subunit PRKX (Homo sapiens) (UniProt P51817).
T5 sequence (whole entry): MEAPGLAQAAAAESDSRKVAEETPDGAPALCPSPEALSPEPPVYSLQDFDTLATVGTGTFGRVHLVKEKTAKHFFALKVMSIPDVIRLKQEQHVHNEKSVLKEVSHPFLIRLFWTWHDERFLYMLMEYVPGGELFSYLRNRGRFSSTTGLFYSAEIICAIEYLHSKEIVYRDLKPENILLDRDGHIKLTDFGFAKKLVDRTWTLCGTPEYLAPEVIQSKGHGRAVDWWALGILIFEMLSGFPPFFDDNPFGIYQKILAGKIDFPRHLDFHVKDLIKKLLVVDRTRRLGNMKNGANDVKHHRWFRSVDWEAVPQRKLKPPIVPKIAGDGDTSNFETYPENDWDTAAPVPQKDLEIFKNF
Conditions: at 0.1 µM.

Experiment [9] deals with T5, cAMP-dependent protein kinase catalytic subunit PRKX (Homo sapiens). Conditions: at 1 µM.
The target of experiment [10] is Rho-associated protein kinase 1 (Homo sapiens) (UniProt Q13464). Conditions: at 0.1 µM.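 Note: values are mean percent inhibition of ROCK1.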
Rho-associated protein kinase 1 (Homo sapiens), sequence (Q13464 2-1354 limits assumed): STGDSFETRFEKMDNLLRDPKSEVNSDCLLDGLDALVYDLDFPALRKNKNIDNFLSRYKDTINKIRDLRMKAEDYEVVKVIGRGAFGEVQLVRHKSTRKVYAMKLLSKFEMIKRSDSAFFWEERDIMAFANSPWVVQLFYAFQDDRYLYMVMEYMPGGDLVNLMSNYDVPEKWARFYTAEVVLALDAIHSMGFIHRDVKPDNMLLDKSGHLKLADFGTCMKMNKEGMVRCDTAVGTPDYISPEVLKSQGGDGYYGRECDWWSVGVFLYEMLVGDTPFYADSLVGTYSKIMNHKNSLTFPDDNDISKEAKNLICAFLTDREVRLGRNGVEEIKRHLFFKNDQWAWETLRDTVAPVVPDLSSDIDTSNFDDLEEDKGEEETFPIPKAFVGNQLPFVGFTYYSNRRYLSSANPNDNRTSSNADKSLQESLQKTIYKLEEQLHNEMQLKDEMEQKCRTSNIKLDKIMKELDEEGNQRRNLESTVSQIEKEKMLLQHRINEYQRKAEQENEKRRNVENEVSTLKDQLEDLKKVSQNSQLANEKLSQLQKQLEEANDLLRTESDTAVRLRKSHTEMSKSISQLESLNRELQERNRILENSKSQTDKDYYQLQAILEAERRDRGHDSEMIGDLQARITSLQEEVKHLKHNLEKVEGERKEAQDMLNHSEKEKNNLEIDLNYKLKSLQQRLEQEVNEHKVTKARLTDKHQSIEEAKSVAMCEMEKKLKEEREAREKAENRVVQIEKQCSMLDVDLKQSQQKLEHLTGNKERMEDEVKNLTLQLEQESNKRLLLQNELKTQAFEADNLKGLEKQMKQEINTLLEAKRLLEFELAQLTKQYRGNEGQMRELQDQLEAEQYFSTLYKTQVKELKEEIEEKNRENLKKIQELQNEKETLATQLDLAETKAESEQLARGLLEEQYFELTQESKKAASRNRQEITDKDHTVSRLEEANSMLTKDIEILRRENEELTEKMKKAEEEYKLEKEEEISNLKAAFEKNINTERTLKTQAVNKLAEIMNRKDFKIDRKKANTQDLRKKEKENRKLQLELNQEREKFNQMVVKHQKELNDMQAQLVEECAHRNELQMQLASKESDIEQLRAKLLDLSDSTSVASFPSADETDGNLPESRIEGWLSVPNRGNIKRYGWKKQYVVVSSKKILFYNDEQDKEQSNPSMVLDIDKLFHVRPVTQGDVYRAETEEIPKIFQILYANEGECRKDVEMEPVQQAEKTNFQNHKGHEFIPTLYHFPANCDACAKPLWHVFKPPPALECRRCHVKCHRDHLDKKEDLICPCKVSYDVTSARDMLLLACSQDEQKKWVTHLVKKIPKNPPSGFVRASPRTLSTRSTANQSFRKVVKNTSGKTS

SMILES strings stand for the structures.

For the compound `CCOc1ccc2c(-c3ccnc(Nc4cccc(C(F)(F)F)c4)n3)cnn2n1`, the inhibition in [1] is 1.84%; in [2], 3.02%; in [3], 3.58%; in experiment [4] it was 0.52%; in [5], 1.15%; in experiment [6], 0.91%. Further, the inhibition is 0.29% in experiment [7], 0.1% in experiment [8], -0.76% in experiment [9] and -1.15% in experiment [10].

Consider `Clc1ccc(-c2nn3ncccc3c2-c2ccnc(Nc3ccccc3)n2)cc1`, for which the inhibition in [1] came out at 2.67%; in [2], 1.78%; in [3] it was 4.14%; in [4], 3.3%; in [5], 5.54%; in experiment [6] it was 1.46%. Besides, the inhibition was determined as 3.41% in experiment [7], 2.16% in experiment [8], 2.02% in experiment [9] and 2.28% in experiment [10].

Take `COC(=O)Nc1nc2ccc(Oc3ccc(NC(=O)Nc4cccc(Cl)c4)cc3)cc2[nH]1`: the inhibition in [1] is 2.04%; in [2], 0.95%; in experiment [3], 3.39%; in experiment [4], 0.03%; in experiment [5], -0.55%; in [6] it was 0.27%. For the same compound, the inhibition in experiment [7] is -0.85%; in [8], 0.22%; in experiment [9] it was -1.01%; in experiment [10], 0.69%.

Take `CCn1c(-c2nonc2N)nc2cnc(Oc3cccc(NC(=O)c4ccc(N(C)C)cc4)c3)cc21`: the inhibition in experiment [1] stood at 5.77%; in experiment [2] it was 1.61%; in [3], 2.97%; in experiment [4], 56.1%; in experiment [5] it was 73%; in [6], 21.7%. Moreover, the inhibition was found to be 60.8% in experiment [7], 12.9% in experiment [8], 55.8% in experiment [9] and 85.5% in experiment [10].

In the case of `COC(=O)Nc1nc2ccc(S(=O)(=O)c3ccc(NC(=O)Nc4cc(C(F)(F)F)ccc4F)cc3)cc2[nH]1`, the inhibition turned out to be 5.37% in experiment [1]; 3.18% in experiment [2]; 5.1% in experiment [3]; 2.21% in experiment [4]; 3.86% in experiment [5]; 2.34% in [6]. In addition, the inhibition is 2.48% in experiment [7], 0.54% in experiment [8], -0.36% in experiment [9] and 0.44% in experiment [10].

Regarding `O=C(Nc1n[nH]c2cc(-c3ccc(F)cc3)ccc12)C1CC1`, the inhibition in experiment [1] stood at 4.37%; in experiment [2], 3.68%; in experiment [3] it was 5.25%; in experiment [4] it was 4.3%; in experiment [5], 6.58%; in experiment [6], 3.33%. Also, the inhibition in experiment [7] was 5.58%; in experiment [8], 2.23%; in [9], 3.66%; in experiment [10] it was 6.12%.

In the case of `CS(=O)(=O)CCNCc1coc(-c2ccc3ncnc(Nc4ccc(OCc5ccccc5)cc4)c3c2)c1`, the inhibition came to 2.1% in [1]; 2.3% in experiment [2]; 3.06% in [3]; 1.72% in experiment [4]; 3.25% in experiment [5]; 1.73% in experiment [6]. Besides, the inhibition in experiment [7] worked out at 3.41%; in [8], 1.12%; in experiment [9] it was 0.96%; in [10], 0.65%.

`COc1cc(/C=N/Nc2ncnc3[nH]ncc23)ccc1O`: the inhibition in [1] is 3.63%; in [2] it was 2.22%; in experiment [3] it was 3.16%; in experiment [4] it was 3.83%; in experiment [5], 14.8%; in experiment [6], 13.5%. Besides, the inhibition in [7] amounted to 55%; in [8], 1.69%; in [9] it was 3.71%; in experiment [10] it was 1.5%.

The values are drawn from ChEMBL document CHEMBL1961873, “Compounds: GSK PKIS; Assays: Nanosyn kinase panel” (2012).
